In the library only some 3.7% were active in any assay of this set; here they are far more common.
A549 tox: Nrf2 qHTS screen for inhibitors: counterscreen for cytotoxicity; Potency, µM (highest dose often 46 µM), actives largely listed as inhibitors; A549 ARE-Fluc cells, CellTiter-Fluor viability, 18-24 h; hit rate 0.16% among 390,000
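A549 ARE-Fluc cells in 5% FBS OPTI-MEM, 5000 cells/well, rested 2 h then exposed to compounds in concentration-response for 18-24 h at 37 °C. Viability by CellTiter-Fluor fluorescence (Ex 405/Em 525) after 30 min; luciferase luminescence (BugLite, 15 min, RT) read afterwards.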
Nrf2 activator: qHTS of Nrf2 Activators; Potency, µM (series often up to 46.1 µM), most hits filed as activators; AREc32 ARE-luciferase reporter (MCF7-derived line), luminescence, 24 h; hit rate 0.31% among 410,000; AID 624171, 2012; further: nearly all actives have a fitted effect of over 65% in size
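For detection, Steady-Glo was added and plates sat 30 min at RT; before that, AREc32_Fluc cells grown overnight in OPTI-MEM/5% FBS had been treated with 23 nL compound for 24 hr at 37 deg C.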
miR-21 reporter: qHTS Assay for Modulators of miRNAs and/orActivators of miR-21. HeLa miR-21 FLuc reporter, luciferase, 48 h. Potency, µM (doses to about 38.3 µM), hits mostly activators. 340,000 tested, under 10 active. AID 2288, 2010;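 further: miR-21 action dims this reporter so a rising signal means less miR-21 action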
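Compounds were titrated across several concentrations (up to approximately 40 uM) and incubated 48 hours with HeLa miR-21-FLuc reporter cells (miR-21 target sequence downstream of FLuc, endogenous miR-21). Readout was firefly luciferase luminescence after lytic detection reagent.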
TCR act: Activators of T cell receptors: qHTS campaign; primary human leukocytes, anti-CD3, IL-2 HTRF, 48 h; Potency, µM (titrated, usually from 9.22 µM), usual class: activators; 330,000 tested, under 10 active; AID 504894, 2011
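48 hr co-incubation of compounds, a-CD3 beads and primary human leukocytes; IL-2 quantified homogeneously by HTRF with anti-IL-2 K and d2 conjugates.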
ClpP mod: qHTS Assay for Activators of ClpP; ATP-dependent Clp protease proteolytic subunit (Bacillus subtilis (strain 168)), P80244; purified B. subtilis ClpP, FRET peptide cleavage, 20 min; Potency, µM (series often up to 57.5 µM); hit rate 1.9% among 340,000; AID 651965, 2013; active means well fitted falling curve with a large enough effect; inconclusive means small, poorly fitted or top-dose-only effect; inactive means no such curve, though single readings can be large or run the other way; further: the source files actives as falling curves though it sought activators and does not explain the sign; nearly all actives have a fitted effect of over 65% in size
Target sequence (P80244 whole entry, looked up): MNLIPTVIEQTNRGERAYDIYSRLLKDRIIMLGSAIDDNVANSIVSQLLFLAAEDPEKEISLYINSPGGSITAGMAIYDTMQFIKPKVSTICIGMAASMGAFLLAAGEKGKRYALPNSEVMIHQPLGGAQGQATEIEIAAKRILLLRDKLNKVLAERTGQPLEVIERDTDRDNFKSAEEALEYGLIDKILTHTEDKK
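Purified B. subtilis ClpP, 10 microg/mL final in Tris/HCl pH8 with KCl, BSA, glycerol and Tween-20, cleaved an Abz/nitrotyrosine-quenched decapeptide. Fluorescence (ex 320, em 430) was read at 0 and 20 min at room temperature. Delta was normalized to 5.8 microM ADEP and DMSO/no-enzyme controls.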
Nrf2 block: Nrf2 qHTS screen for inhibitors. A549 ARE-Fluc reporter, luciferase luminescence, 18-24 h. Potency, µM (highest dose often 46 µM), most hits filed as inhibitors. hit rate 2.1% among 360,000; further: nearly all actives have a fitted effect of over 60% in size
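Quantitative HTS in A549 cells stably bearing an antioxidant response element-firefly luciferase construct. Inhibition of Nrf2-driven transcription was scored by luminescence after 18-24 h of compound exposure at 37 °C.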
Numbers stand for hits; - = inactive; ? = inconclusive; . = not tested or not shown; [ ] = another dose, or the depositor's remark. Unless noted, the call rests on the fitted dose curve; in most records, active means well fitted curve in the direction sought with a large enough effect; inconclusive means small, poorly fitted or top-dose-only effect, or another doubt; inactive means no such curve, though single readings can be large; an effect the other way counts as inactive or inconclusive.

SMILES	A549 tox	Nrf2 activator	miR-21 reporter	TCR act	ClpP mod	Nrf2 block
OCCOCCNc1ncnc2sc(-c3ccccc3)cc12	-	-	-	-	32µM	-
COc1ccc(CCn2c(=O)[nH]c3cc(C(=O)N4CCN(c5ccccn5)CC4)ccc3c2=O)cc1OC	-	-	-	-	11.2µM	-
Cc1ccc(C2C3=C(CC(C)(C)CC3=O)Nc3n[nH]c(C)c32)cc1 (configuration not stated)	-	-	-	-	25µM	?
CCCNC(=S)N1CCN(c2nc(-c3ccc(C)cc3)cs2)CC1	-	-	-	.	-	23µM
Cc1cc2c(N3CCCCC3C)ncnc2s1 (configuration not stated)	-	-	-	-	-	21µM
Nc1nc(Nc2cc(F)cc(F)c2)nc(NC2CCCC2)n1	-	.	.	.	.	-
N#Cc1cc2cc3c(cc2nc1N1CCOCC1)OCO3	-	-	-	-	31.6µM	?
O=C1CCCN1CC(O)CS(=O)(=O)Cc1ccc(Cl)cc1 (configuration not stated)	-	-	.	-	-	-
COc1ccccc1NC(=O)CN1CCC(c2nc3ccc(C)cc3[nH]2)CC1	-	-	-	.	.	-
Cc1cc(=O)oc2cc(OCC3CC(c4ccc(Br)cc4)=NO3)ccc12 (configuration not stated)	-	-	-	-	28.2µM	?
COCCCCOc1cc2nc(N3CCCN(C)CC3)nc(NC3CCN(C)CC3)c2cc1OC	.	.	.	.	-	.
O=C(Nc1ccccn1)Nc1ccccc1[N+](=O)[O-]	-	3.98µM	-	-	.	-
COc1cccc(/C=N/Nc2ncnc3scc(-c4ccccc4)c23)c1OC	-[1.84 µM]	-	-	.	-	13µM
CCN(CC)S(=O)(=O)c1ccc(/C=C/C(=O)Nc2ccc(N3CCOCC3)cc2)cc1	-	-	?	-	-	16µM
COc1ccccc1N(CC(=O)Nc1ccc2c(c1)OCCO2)S(C)(=O)=O	-	-	-	-	-	-
O=C(Nc1ccccc1)N1N=CCC1c1ccccc1 (configuration not stated)	-	-	-	-	.	-
Cc1ccc(S(=O)(=O)N2CCN(c3nc(C(N)=O)nc4ccccc34)CC2)cc1	-	.	.	.	-	-
COCCNC(=O)CSCc1nc(-c2ccc(SC)cc2)oc1C	?	-	-	-	25.1µM	-
COC(=O)c1ccc(-c2ccco2)n1Cc1cc(C)ccc1C	-	-	-	-	32µM	-
CN=c1scc(C)n1/N=C/c1ccc(O)c(O)c1O	-	-	-	-	-	-
Fc1cccc(CNc2ncnc3cc(Cl)ccc23)c1F	-	-	-	-	-	18µM
Fc1cccc(CO/N=C/c2c(-c3ccccc3)nc3ccc(Cl)cn23)c1	.	-	-	-	?	?
O=C(CSc1cn(CCNC(=O)c2c(F)cccc2F)c2ccccc12)Nc1ccccc1F	-	-	?	.	-	?
CCN(Cc1ccccc1)C(=O)c1c[nH]c2ccc(S(=O)(=O)N(C)CCC#N)cc2c1=O	-	-	-	-	32µM	-
CC(=O)Nc1ccc(S(=O)(=O)NC(CC(=O)NCCc2ccccc2)C(C)C)cc1 (configuration not stated)	-	?	-	.	-	-
CCC(C)NC(=O)CN1C(=O)NC2NC(=O)NC21 (configuration not stated)	-	-	-	-	-	-
CC(NS(=O)(=O)c1ccccc1[N+](=O)[O-])c1ccccn1 (configuration not stated)	.	.	.	.	-	.
Cc1oc(-c2cccc(Cl)c2)nc1CS(=O)(=O)CC(=O)NC1CCCC1	-	-	-	-	-	-
O=C(COCc1cc(-c2cccs2)on1)Nc1cc(Cl)ccc1O	-	3.5µM	-	.	-	-
